Screen size: about 290,000 compounds; about 570 (0.2%) were called active. Not shown: some 1% with an inconclusive outcome. Cut-off read from the data, not from the text of the source: active = inhibition mostly above about 51% (no sharp cut-off); inconclusive = no clear call, values can overlap the other calls; inactive = mostly below about 53%. The entries come from a sample that favours actives as a whole.
Molecular target: Voltage-dependent N-type calcium channel subunit alpha-1B (Homo sapiens) (UniProt Q00975)
Experiment: inhibitors of Mint1-CaV2.2 protein interaction, biochemical, HTRF (AID 2073)
Conditions: at 20 µM, stronger effect = higher value

Sequence of Voltage-dependent N-type calcium channel subunit alpha-1B (Homo sapiens) (Q00975 whole entry, looked up): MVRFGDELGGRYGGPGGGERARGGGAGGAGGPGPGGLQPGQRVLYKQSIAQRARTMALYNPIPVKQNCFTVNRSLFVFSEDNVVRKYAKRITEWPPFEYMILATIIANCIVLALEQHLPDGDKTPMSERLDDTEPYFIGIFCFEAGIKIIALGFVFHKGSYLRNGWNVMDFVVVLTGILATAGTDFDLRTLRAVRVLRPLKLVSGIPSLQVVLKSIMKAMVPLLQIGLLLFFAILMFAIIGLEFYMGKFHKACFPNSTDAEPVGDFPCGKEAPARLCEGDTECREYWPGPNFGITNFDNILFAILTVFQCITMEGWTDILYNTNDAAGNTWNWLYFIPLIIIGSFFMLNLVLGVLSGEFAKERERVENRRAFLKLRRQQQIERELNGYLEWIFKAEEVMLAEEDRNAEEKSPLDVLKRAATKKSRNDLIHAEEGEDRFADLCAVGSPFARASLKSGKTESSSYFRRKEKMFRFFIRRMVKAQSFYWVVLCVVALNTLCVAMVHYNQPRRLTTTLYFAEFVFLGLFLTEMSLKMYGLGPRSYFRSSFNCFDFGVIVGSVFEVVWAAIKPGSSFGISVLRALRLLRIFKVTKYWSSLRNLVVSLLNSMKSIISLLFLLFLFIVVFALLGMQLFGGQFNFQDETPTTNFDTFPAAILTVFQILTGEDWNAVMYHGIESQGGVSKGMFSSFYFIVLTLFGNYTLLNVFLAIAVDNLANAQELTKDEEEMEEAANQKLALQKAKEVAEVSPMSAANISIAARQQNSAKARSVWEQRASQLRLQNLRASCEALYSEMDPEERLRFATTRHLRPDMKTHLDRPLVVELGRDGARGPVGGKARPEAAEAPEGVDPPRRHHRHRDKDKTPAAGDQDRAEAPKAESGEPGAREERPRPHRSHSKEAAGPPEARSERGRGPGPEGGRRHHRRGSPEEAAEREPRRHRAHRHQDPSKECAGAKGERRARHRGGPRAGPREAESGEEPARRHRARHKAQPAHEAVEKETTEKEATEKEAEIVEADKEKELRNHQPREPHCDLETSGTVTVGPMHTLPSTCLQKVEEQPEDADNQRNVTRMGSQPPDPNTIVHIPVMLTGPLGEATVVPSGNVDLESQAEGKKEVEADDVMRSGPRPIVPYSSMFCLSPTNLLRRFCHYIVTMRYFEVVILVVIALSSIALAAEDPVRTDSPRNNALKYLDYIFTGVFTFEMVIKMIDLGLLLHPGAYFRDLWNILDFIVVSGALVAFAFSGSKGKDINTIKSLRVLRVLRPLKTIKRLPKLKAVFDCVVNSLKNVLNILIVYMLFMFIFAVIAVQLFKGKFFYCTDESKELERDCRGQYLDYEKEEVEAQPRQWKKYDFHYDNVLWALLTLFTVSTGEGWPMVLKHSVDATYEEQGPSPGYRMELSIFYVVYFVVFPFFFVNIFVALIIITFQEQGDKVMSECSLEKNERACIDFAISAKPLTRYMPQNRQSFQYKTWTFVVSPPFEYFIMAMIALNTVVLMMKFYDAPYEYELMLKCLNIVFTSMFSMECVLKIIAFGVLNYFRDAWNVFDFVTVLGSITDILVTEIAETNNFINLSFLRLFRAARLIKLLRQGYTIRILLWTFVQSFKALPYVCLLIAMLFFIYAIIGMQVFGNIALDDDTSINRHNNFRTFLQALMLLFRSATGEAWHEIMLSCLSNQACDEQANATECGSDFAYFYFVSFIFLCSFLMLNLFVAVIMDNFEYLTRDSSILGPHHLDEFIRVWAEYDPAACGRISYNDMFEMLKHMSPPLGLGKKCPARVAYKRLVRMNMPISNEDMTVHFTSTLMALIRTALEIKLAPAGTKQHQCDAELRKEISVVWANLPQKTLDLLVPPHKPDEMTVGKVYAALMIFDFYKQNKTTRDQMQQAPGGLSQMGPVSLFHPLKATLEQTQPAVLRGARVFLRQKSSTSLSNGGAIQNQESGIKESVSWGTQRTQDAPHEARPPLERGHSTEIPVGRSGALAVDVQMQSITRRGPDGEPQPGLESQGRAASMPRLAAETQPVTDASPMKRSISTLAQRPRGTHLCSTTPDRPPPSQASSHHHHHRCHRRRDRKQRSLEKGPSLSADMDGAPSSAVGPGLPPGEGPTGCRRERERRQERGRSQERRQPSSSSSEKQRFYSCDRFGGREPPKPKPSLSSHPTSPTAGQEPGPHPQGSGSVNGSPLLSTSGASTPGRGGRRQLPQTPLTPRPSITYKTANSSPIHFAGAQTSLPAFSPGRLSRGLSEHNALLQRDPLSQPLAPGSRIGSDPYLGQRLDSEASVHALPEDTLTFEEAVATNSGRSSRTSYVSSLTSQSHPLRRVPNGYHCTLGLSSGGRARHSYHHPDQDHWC

Compound	inhibition	inhibition (measured here: average of repeat tests)
CCn1c(=O)cc(OCC(=O)Nc2ccc3c(c2)OCCO3)c2ccccc21	21.8% (inactive)	–
CCCC(=O)N(Cc1cc(=O)[nH]c2ccccc12)c1ccc(C)cc1	14.9% (inactive)	–
COc1cccc(/C=C(/CC(=O)Nc2ccc(N3CCOCC3)cc2)c2nc3ccccc3s2)c1	59.9% (active)	–
CN(C)c1ccc(O)c2c1CC1CC3[C@@H](N(C)C)C(=O)C(C(N)=O)=C(O)[C@]3(O)C(=O)C1=C2O (stereo partly specified)	22.3% (inactive)	–
COc1ccccc1NC(=O)C1=C(C)NC(=O)NC1c1ccccc1F (stereo unspecified)	6.4% (inactive)	–
Nc1c(C(=O)Nc2ccccc2)sc2nc3c(c(-c4ccco4)c12)CCC3	29.5% (inactive)	–
Clc1ccc(-n2nnnc2SCc2cn3ccccc3n2)cc1	-7.5% (inactive)	–
COC(=O)C1CCCN1S(=O)(=O)c1ccccc1NC(=O)c1cc(OC)c(OC)c(OC)c1 (stereo unspecified)	12.9% (inactive)	–
COc1ccccc1NC(=O)Cc1cccs1	-5.5% (inactive)	–
COc1ccccc1NC(=O)C1=C(C)NC(=O)NC1c1ccccc1[N+](=O)[O-] (stereo unspecified)	55.2% (active)	–
O=C(N/N=C/c1sc(N2CCOCC2)nc1-c1ccccc1)c1cccc(S(=O)(=O)N2CCOCC2)c1	21.2% (inactive)	–
COc1cc(CN(C(=O)c2ccco2)C2CCS(=O)(=O)C2)cc(OC)c1OC (stereo unspecified)	11.2% (inactive)	–
O=C(/C=C/c1ccco1)Nc1nc(-c2ccccc2)cs1	26.4% (inactive)	–
COc1cc(C2c3c([nH]c(=O)[nH]c3=O)Nc3ccc4ccccc4c32)ccc1O (stereo unspecified)	-1.1% (inactive)	–
NNC(=O)c1oc2nc(-c3cccs3)cc(-c3ccco3)c2c1N	51.7% (active)	–
O=C(O)c1ccc(-c2ccc(/C=c3/sc4nc5ccccc5n4c3=O)o2)cc1Cl	28.8% (inactive)	–
Cc1nc(C)c(C(=O)OCC(=O)N2CCN(c3ccccc3)CC2)s1	-4.9% (inactive)	–
CCn1cc(CN2CCCC(C(=O)c3ccc(-c4ccccc4)c(F)c3)C2)cn1 (stereo unspecified)	6.5% (inactive)	–
CN(C(=O)CC1C(=O)NCCN1Cc1ccccc1F)C1CCOCC1 (stereo unspecified)	16.3% (inactive)	–
CC(C)n1nc(C(=O)N2CCN(S(=O)(=O)c3cccs3)CC2)c2ccccc2c1=O	-6.3% (inactive)	–
CC(=O)Oc1cc(O)c2c(c1)OC(c1ccc(OC(C)=O)c(OC(C)=O)c1)C(OC(C)=O)C2=O (stereo unspecified)	8.9% (inactive)	–
Cc1ccc(Nc2nc(-c3c(C)nc4ncccn34)cs2)cc1	7.5% (inactive)	–
Oc1c(C=Nc2ccccc2)sc(=S)n1Cc1ccccc1	-4.9% (inactive)	–

Compound	inhibition	inhibition (measured here: average of repeat tests)
CNC(=O)c1c(C)[nH]c(=S)c(C#N)c1-c1ccco1	-35.6% (inactive)	–
Cc1ccc(N2C(=O)N3[C@H](c4ccc(F)cc4)[C@@H]4C(=O)N(C5CCCCC5)C(=O)[C@@H]4[C@]3(C)C2=O)cc1	3.5% (inactive)	–
Cc1cccc(N/N=C2/COC(C)(C)CC2=O)c1	4.2% (inactive)	–
CC(=O)NNC(=O)c1sc(=S)n2c1[nH]c(=O)c1sccc12	46.1% (inactive)	–
O=C1c2ccccc2C(=O)N1OCc1c(F)cccc1Cl	16.6% (inactive)	–
Cc1cccc(COCC(Cc2ccccc2)N2CCN(C(=O)c3cccc(Cl)c3)CCC2=O)c1 (stereo unspecified)	1.7% (inactive)	–
CNC(=S)N(CCc1cccc(C)c1)Cc1cc2cc(OC)c(OC)cc2[nH]c1=O	46.2% (inactive)	–
COCCn1c(C)cc(C(=O)COc2cccnc2[N+](=O)[O-])c1C	-4% (inactive)	–
Cc1nn(CC(=O)N2CCC(N3CCCCC3)CC2)c(=O)c2c1sc1ccccc12	16.1% (inactive)	–
O=c1[nH]cnc(O)c1N=Nc1ccccc1	-0.9% (inactive)	–
COC(=O)N/N=C/c1cc(N=Nc2ccccc2)ccc1O	23.6% (inactive)	–
CCCOC(=O)/C(=C\C=C\c1ccccc1)NC(=O)c1ccccc1	-6.3% (inactive)	–
COc1cc(/C=N/N=C(/C(=O)c2ccccc2)c2ccccc2)cc(OC)c1O	-2.5% (inactive)	–
O=C(O)C1CCC(N2C(=O)c3c(Cl)c(Cl)c(Cl)c(Cl)c3C2=O)CC1 (stereo unspecified)	81.3% (active)	–
O=C(COC(=O)c1cc(-c2ccco2)nc2ccccc12)NCc1ccccc1	25.4% (inactive)	–
Cc1ccc(/C=C/C2=Cc3c(sc(NC(=O)CSc4n[nH]c(N)n4)c3C#N)C(C)(C)C2)o1	61.1% (active)	–
Nc1ccc2c(c1)C/C(=C/c1ccco1)C2=O	87.9% (active)	–
CCOc1ccc(NC(=S)Nc2cccc3cnccc23)cc1	27% (inactive)	–
O=Cc1cnc(N2CCOCC2)nc1	6.2% (inactive)	–
Nc1nonc1-n1nnc(C(=O)N/N=C/c2ccc(F)cc2)c1-c1cccs1	4.3% (inactive)	–
Cc1ccc(NC(=O)c2ccccc2)cc1	-4.2% (inactive)	–
CCCOc1ccc(-c2cc(C(F)(F)F)c(C#N)c(SCC(=O)O)n2)cc1	35.3% (inactive)	–
CCn1c(SCC(=O)Nc2cc(C)on2)nnc1-c1ccc(S(=O)(=O)N2CCCC2)cc1	0.3% (inactive)	–

Compound	inhibition	inhibition (measured here: average of repeat tests)
O=C(Nc1nc(-c2ccco2)c(-c2ccco2)s1)C1CC(=O)N(c2ccc3c(c2)OCCO3)C1 (stereo unspecified)	66.7% (active)	–
CN(C)S(=O)(=O)c1cccc(NC(=O)c2ccncc2)c1	8.6% (inactive)	–
CCOC(=O)c1cc2c(=O)n3ccccc3nc2n(Cc2ccco2)c1=NC(=O)c1ccccc1OC	10.2% (inactive)	–
CN(C)C(=O)c1ccc(NC(=O)CSc2nc3ccccc3[nH]2)cc1	-1.1% (inactive)	–
Cc1nc2ccc(S(=O)(=O)NCC(=O)NCc3ccc4c(c3)OCO4)cc2s1	15.2% (inactive)	–
CCCN(CCC)CCCNC(=O)C1CCN(S(=O)(=O)c2cccc3nsnc23)CC1	-0.6% (inactive)	–
Cc1[nH]cnc1C(=O)N/N=C/c1ccc([N+](=O)[O-])s1	-7.6% (inactive)	–
CCOC(=O)c1ccc(N2C(=O)CC(C(=O)OC)=C2C)cc1	3.2% (inactive)	–
COc1ccc(CCN(C)C(=O)CN2C(=O)c3ccccc3S2(=O)=O)cc1OC	-0.2% (inactive)	–
Cc1ccc(N(C(=O)c2ccco2)C(C(=O)NC2CCCC2)c2cccnc2)cc1 (stereo unspecified)	-0.3% (inactive)	–
Fc1ccc(N=Cc2ccc[nH]2)cc1	-9.3% (inactive)	–
O=C(NCc1nnc2c(C(F)(F)F)cc(Cl)cn12)c1ccc2c(c1)OCO2	9% (inactive)	–
Fc1ccc(C2=Nc3cccc4cccc(c34)N2)cc1	-8.3% (inactive)	–
O=[N+]([O-])c1ccc(/C=N\NS(=O)(=O)c2ccc(F)cc2)o1	-7% (inactive)	–
CC1(C)Cc2nc3sc(C(=O)NCCCO)c(N)c3cc2CS1	30.6% (inactive)	–
Oc1ccc(Br)cc1CNc1cnc2ccccc2c1	13.6% (inactive)	–
NC(=O)C1(C(N)=O)OC1c1ccc(Cl)cc1Cl (stereo unspecified)	6.5% (inactive)	–
O=C(c1ccco1)C(O)c1ccco1 (stereo unspecified)	16.7% (inactive)	–
CP(=O)(COC(=O)c1ccccc1)COC(=O)c1ccccc1	-9.7% (inactive)	–
CC(=O)Nc1ccc(S(=O)(=O)N2CCN(S(=O)(=O)N3CCOCC3)CC2)cc1	-2.3% (inactive)	–
O=C(O)CSC(C(=O)Nc1ccc(Br)cc1)c1ccc(Cl)cc1 (stereo unspecified)	9.9% (inactive)	–
Fc1ccc(N=c2ssnc2Cl)c(F)c1	91.2% (active)	–
O=C(O)c1cc(-c2ccco2)nc2ccccc12	-11.5% (inactive)	–

Compound	inhibition	inhibition (measured here: average of repeat tests)
O=C(CSc1nnc(-c2ccccc2O)o1)Oc1ccc(Br)cc1	3% (inactive)	–
COc1ccc(CNC(=O)Cc2cn(C)c3ccccc23)c(OC)c1	5.9% (inactive)	–
O=C(Nc1ccc(Cc2ccc(NC(=O)N3CCOCC3)cc2)cc1)N1CCOCC1	3.3% (inactive)	–
Cc1ccc(Nc2nc(-c3ccc(S(=O)(=O)N4CCCC4)cc3)cs2)cc1C	36.3% (inactive)	–
CCOC(=O)CNC(=O)c1cc(-c2ccc3c(c2)OCCO3)oc1C	10.9% (inactive)	–
FC(F)(F)c1ccccc1NC1=NCCC1	0.7% (inactive)	–
N=C1C(c2nc3ccccc3[nH]2)=C(O)CN1NC(=O)c1c[nH]c2ccccc12	2.4% (inactive)	–
O=C(/C=C/Nc1ccccc1)c1ccccc1	-0.7% (inactive)	–
Cc1ccc(-c2nc(CN(C)C3CCOC3)c(C)o2)s1 (stereo unspecified)	7.1% (inactive)	–
CC(C)CNC(=O)CSc1nc(-c2cccs2)cc(C(F)(F)F)n1	16.7% (inactive)	–
COc1ccc(N2C(=O)N(Cc3cccc(F)c3)c3ccccc3S2(=O)=O)cc1	55.6% (active)	–
Cc1cccc(N=C2NC(=O)/C(=C/C=C/c3ccco3)S2)c1	57.2% (inactive)	31.3%
COCCCN1C(=O)C(=O)/C(=C(/O)c2ccc(S(=O)(=O)N3CCCCC3)cc2)C1c1ccc(O)cc1 (stereo unspecified)	2% (inactive)	–
COc1ccc(N=C2NC(=O)/C(=C/c3ccco3)S2)cc1	-14.1% (inactive)	–
CC(C)(C)c1cc(N)on1	-7.8% (inactive)	–
CCc1ccccc1NC(=O)COc1ccc(N2CC(C(N)=O)CC2=O)cc1 (stereo unspecified)	11.4% (inactive)	–
O=C1CSC(c2ccccc2)N1c1nnc(C23CC4CC(CC(C4)C2)C3)s1 (stereo unspecified)	1.5% (inactive)	–
COc1cc(C(=O)NS(=O)(=O)c2ccccc2C)ccc1Cc1cn(C)c2ccc(NC(=O)OC3CCCC3)cc12	51.7% (active)	–
COc1ccccc1N1CCN(C(=O)c2ccc3nc(-c4ccco4)c(-c4ccco4)nc3c2)CC1	70% (active)	–
COc1ccc(Nc2nc(-c3c(C)nc4ncccn34)cs2)cc1	55.6% (active)	–
O=C(Nc1ccc2oc(-c3ccccc3F)nc2c1)c1ncn[nH]1	2.6% (inactive)	–

Source: PubChem BioAssay AID2073 (Sanford-Burnham Center for Chemical Genomics, 2009)
